# Data as given in PubChem BioAssay (Tox21).
# Values without a mark were called inactive. Records with an inconclusive call do not appear. Where a call stands in place of a potency, no number is given. Active and inactive are the calls of the source. Unless noted, calls come from the whole dose curve; as a rule, active = well fitted curve in the direction sought with a large enough effect in the repeat runs; inconclusive = weak or mixed curves; inactive = no such curve, though single readings can be large; an effect the other way counts as inactive or inconclusive.
# How the values were obtained:
# [1] = qHTS assay to test for compound auto fluorescence at 535 nm (green) in HEK293 cells (AID 720680)
# [2] = qHTS assay to test for compound auto fluorescence at 460 nm (blue) in HEK293 cell free culture (AID 720681)
# Outline: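 Blue fluorescence (Ex 405/Em 460 nm, triamterene-equivalent) was read immediately after pin transfer of compound or DMSO into medium (DMEM, 10% FBS) without cells.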
# [3] = qHTS assay to test for compound auto fluorescence at 535 nm (green) in HEK293 cell free culture (AID 720682)
# Outline: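 Read-out: 485/535 nm fluorescence intensity, calibrated against fluorescein. Medium only (DMEM + 10% FBS, no cells); test compound or DMSO vehicle added by pintool before plate reading.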
# [4] = qHTS assay to test for compound auto fluorescence at 590 nm (red) in HEK293 cell free culture (AID 720683)
# Outline: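 Red-channel autofluorescence of compounds in culture medium (DMEM, 10% FBS), no cells, measured at 540/590 nm. Rose Bengal sodium is the reference fluorophore for equivalence.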
# [5] = qHTS assay to test for compound auto fluorescence at 460 nm (blue) in HepG2 cell free culture (AID 720685)
# Outline: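 Compound (23 nL) or DMSO pinned into cell-free MEM with 10% FBS; blue fluorescence read at 405/460 nm excitation/emission, expressed as auto-fluorescence equivalency to triamterene.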
# [6] = qHTS assay to test for compound auto fluorescence at 535 nm (green) in HepG2 cell free culture (AID 720686)
# [7] = qHTS assay to test for compound auto fluorescence at 460 nm (blue) in HepG2 cells (AID 720687)
# Outline: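 Blue-channel autofluorescence (Ex/Em 405/460 nm, triamterene-equivalent) was measured after 1 hr compound exposure at 37 C, 5% CO2. Cells were HepG2, plated overnight at 37 C in MEM plus 10% FBS.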
# [8] = target: Glucocorticoid receptor (Homo sapiens) (UniProt P04150); assay: qHTS assay to identify small molecule agonists of the glucocorticoid receptor (GR) signaling pathway (AID 720691; active = well fitted activation curve with a large enough effect in the signal ratio in the repeat runs, not every such curve was filed as active; the % refers to the signal ratio)
# Outline: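 GR-bla HeLa cells (beta-lactamase reporter under glucocorticoid response element) were plated 4 h at 37 C/5% CO2, given compounds in DMSO, and incubated 18 h at 37 C. LiveBLAzer B/G FRET substrate was added for 2 h at room temperature, then fluorescence intensity read.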
# [9] = target: Glucocorticoid receptor (Homo sapiens) (UniProt P04150); assay: qHTS assay to identify small molecule antagonists of the glucocorticoid receptor (GR) signaling pathway (AID 720692; active = well fitted inhibition curve with a large enough effect in the signal ratio in the repeat runs, not every such curve was filed as active; the % refers to the signal ratio)
# Outline: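 GR-bla HeLa cells (beta-lactamase reporter under glucocorticoid response element) were pre-plated 4 h at 37 C, treated with compounds plus 5 nM dexamethasone (final) for 18 h, then read by LiveBLAzer B/G FRET fluorescence after 2 h.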
# [10] = qHTS assay to identify small molecule antagonists of the glucocorticoid receptor (GR) signaling pathway - cell viability counter screen (AID 720693); note: nearly all actives have a fitted effect of over 55% in size
# [11] = qHTS assay for identifying genotoxic compounds that show differential cytotoxicity against isogenic chicken DT40 cell lines with known DNA damage response pathways - wild type cell line (AID 743012); note: nearly all actives have a fitted effect of over 60% in size
# Outline: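 Parental DNA repair-proficient DT40 cells, 300 per well, were pre-incubated ~0.5 h at 37 C/5% CO2, pin-dosed with compounds in DMSO, then incubated 40 h. Viability was read as CellTiter-Glo luminescence after 30 min at room temperature.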
# [12] = qHTS assay for identifying genotoxic compounds that show differential cytotoxicity against isogenic chicken DT40 cell lines with known DNA damage response pathways - Rev3 mutant cell line (AID 743014); note: nearly all actives have a fitted effect of over 55% in size
# [13] = qHTS assay for identifying genotoxic compounds that show differential cytotoxicity against isogenic chicken DT40 cell lines with known DNA damage response pathways - Rad54/Ku70 mutant cell line (AID 743015); note: nearly all actives have a fitted effect of over 60% in size
# [14] = qHTS assay to identify small molecule antagonists of the androgen receptor (AR) signaling pathway using the MDA cell line - cell viability counter screen (AID 743041; note: nearly all actives have a fitted effect of over 45% in size; note: potency is the fitted concentration of half-maximal effect)
# Outline: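 Cells were plated at 3,000 per well and left 5 h. Compounds in DMSO were then pinned in, followed by R1881. After 16 h at 37C, CellTiter-Fluor fluorescence gave viability.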
# [15] = qHTS assay to test for compound auto fluorescence at 590 nm (red) in HepG2 cell free culture (AID 720684)
# Outline: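 Steps: dispense MEM/10% FBS medium, no cells; pin compound or DMSO vehicle; read red channel, Ex/Em 540/590 nm. Output given as Rose Bengal sodium equivalents.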
# [16] = qHTS assay to identify small molecule antagonists of the androgen receptor (AR) signaling pathway - cell viability counter screen (AID 743033; note: nearly all actives have a fitted effect of over 45% in size)
# [17] = target: Androgen receptor (Homo sapiens) (UniProt P10275); assay: qHTS assay to identify small molecule agonists of the androgen receptor (AR) signaling pathway using the MDA cell line (AID 743040; note: nearly all actives have a fitted effect of over 20% in size)
# Outline: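 Cells plated, 5 h at 37C/0% CO2; compound or DMSO pinned; 16 h at 37C; ONE-Glo added; luminescence measured after 30 min at room temperature. Reporter line: MDA-kb2 with MMTV-luciferase responsive to AR and GR.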
# Chain of Glucocorticoid receptor (Homo sapiens) (P04150 whole entry, looked up): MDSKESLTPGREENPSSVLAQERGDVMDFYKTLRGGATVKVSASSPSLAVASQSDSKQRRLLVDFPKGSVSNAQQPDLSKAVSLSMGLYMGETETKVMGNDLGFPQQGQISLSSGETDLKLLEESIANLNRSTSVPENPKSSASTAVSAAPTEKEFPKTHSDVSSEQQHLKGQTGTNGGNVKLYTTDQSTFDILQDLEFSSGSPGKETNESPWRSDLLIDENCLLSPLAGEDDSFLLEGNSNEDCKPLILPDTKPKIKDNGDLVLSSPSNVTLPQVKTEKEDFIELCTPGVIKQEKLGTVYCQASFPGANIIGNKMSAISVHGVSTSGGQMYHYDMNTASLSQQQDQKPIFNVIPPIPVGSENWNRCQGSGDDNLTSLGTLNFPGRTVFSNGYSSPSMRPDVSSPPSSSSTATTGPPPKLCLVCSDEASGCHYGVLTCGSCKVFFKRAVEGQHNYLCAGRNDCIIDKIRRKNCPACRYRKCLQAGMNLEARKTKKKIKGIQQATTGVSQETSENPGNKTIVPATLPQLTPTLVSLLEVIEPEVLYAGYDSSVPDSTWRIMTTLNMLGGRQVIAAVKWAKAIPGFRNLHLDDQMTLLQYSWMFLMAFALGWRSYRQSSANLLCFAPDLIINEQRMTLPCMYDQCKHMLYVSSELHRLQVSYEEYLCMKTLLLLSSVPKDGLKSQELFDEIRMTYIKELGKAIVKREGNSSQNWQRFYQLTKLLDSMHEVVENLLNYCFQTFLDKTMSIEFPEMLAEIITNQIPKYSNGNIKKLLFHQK
# Chain of Androgen receptor (Homo sapiens) (P10275 whole entry, looked up): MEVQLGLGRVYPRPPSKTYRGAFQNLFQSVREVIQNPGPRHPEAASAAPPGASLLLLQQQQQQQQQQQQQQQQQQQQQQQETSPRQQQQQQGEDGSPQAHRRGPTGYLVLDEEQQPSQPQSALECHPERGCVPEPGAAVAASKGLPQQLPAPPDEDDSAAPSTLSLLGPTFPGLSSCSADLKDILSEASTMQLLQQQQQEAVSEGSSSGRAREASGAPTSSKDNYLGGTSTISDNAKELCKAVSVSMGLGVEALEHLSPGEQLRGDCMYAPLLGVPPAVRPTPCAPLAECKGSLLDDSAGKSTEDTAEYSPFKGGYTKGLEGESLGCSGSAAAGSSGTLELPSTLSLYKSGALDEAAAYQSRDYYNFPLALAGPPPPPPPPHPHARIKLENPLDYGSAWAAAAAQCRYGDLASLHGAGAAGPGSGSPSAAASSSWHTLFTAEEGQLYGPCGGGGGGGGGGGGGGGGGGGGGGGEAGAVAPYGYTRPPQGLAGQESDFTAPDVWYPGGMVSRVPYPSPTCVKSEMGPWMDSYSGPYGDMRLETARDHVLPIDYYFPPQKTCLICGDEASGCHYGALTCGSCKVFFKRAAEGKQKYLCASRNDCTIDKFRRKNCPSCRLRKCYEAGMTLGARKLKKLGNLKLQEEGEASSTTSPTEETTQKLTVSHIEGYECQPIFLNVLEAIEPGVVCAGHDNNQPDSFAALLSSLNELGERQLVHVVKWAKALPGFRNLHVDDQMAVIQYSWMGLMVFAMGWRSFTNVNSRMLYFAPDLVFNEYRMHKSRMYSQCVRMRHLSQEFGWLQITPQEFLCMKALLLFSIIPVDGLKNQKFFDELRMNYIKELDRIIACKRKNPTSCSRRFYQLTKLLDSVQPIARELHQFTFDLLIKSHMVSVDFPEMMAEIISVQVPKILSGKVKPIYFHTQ
SMILES,outcome [1],outcome [2],outcome [3],outcome [4],outcome [5],outcome [6],outcome [7],Potency [8],Potency [9],outcome [10],Potency [11],Potency [12],Potency [13],Potency [14],outcome [15],outcome [16],Potency [17]
O=C1NC(=O)C2CC=CCC12 (stereo not given),inactive,inactive,inactive,inactive,inactive,inactive,inactive,inactive,inactive,inactive,inactive,inactive,inactive,inactive,–,–,–
CCCc1nn(C)c2c(=O)[nH]c(-c3cc(S(=O)(=O)N4CCN(C)CC4)ccc3OCC)nc12,inactive,inactive,inactive,inactive,inactive,inactive,inactive,–,–,inactive,–,inactive,inactive,inactive,inactive,inactive,–
CCN1C=CN(C)C1C (stereo not given),inactive,inactive,inactive,inactive,inactive,inactive,–,–,inactive,inactive,inactive,inactive,–,inactive,inactive,inactive,–
c1ccc2sc(SN3CCOCC3)nc2c1,inactive,inactive,inactive,inactive,inactive,inactive,inactive,inactive,inactive,inactive,–,–,–,inactive,–,inactive,–
CN(C)C(=O)Oc1cccc([N+](C)(C)C)c1,inactive,inactive,inactive,inactive,inactive,inactive,inactive,inactive,inactive,inactive,–,–,inactive,inactive,–,inactive,–
CC1=NN(c2cc(S(=O)(=O)O)ccc2Cl)C(=O)C1N=Nc1ccccc1 (stereo not given),inactive,inactive,inactive,inactive,inactive,inactive,inactive,inactive,inactive,inactive,inactive,inactive,inactive,61.1 µM (active),–,inactive,–
O=C1c2ccccc2C(=O)c2cc(O)ccc21,inactive,inactive,inactive,inactive,inactive,inactive,inactive,–,–,–,inactive,–,–,inactive,inactive,inactive,–
C=CC(C)(CCC=C(C)C)OC(=O)CC (stereo not given),inactive,inactive,inactive,inactive,inactive,inactive,–,inactive,inactive,inactive,inactive,–,inactive,inactive,inactive,inactive,–
CC(C)(C)C(=O)Oc1ccc(S(=O)(=O)Nc2ccccc2C(=O)NCC(=O)O)cc1,inactive,inactive,inactive,inactive,inactive,inactive,–,–,–,inactive,–,–,–,–,inactive,inactive,–
CC(=O)c1ccccc1[N+](=O)[O-],inactive,inactive,inactive,inactive,inactive,inactive,inactive,–,–,inactive,–,inactive,inactive,–,inactive,inactive,–
O=C1CCCCCCCCCCCCCCO1,inactive,inactive,inactive,inactive,inactive,inactive,–,–,inactive,inactive,–,–,inactive,inactive,inactive,–,–
c1ccc(CCc2ccccc2)cc1,inactive,inactive,inactive,inactive,inactive,inactive,inactive,–,–,inactive,–,inactive,inactive,–,inactive,–,–
O=C(c1ccccc1O)c1ccccc1O,inactive,inactive,inactive,inactive,inactive,inactive,–,–,inactive,inactive,inactive,–,–,inactive,inactive,–,inactive
